Data from the supplement of paper PMC9694430.

Key:
Assay in all cases: thermal shift delta Tm vs DMSO control; higher = stronger stabilization (binding)
Conditions in all cases: 12.5 µM; protein concentration 2 µM
LOC_OS01G57100-cb003 = tested on: LOC_OS01G57100-cb003
Summary of the method: (§1)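 Heating from 25°C to 95°C at 0.05°C/s, fluorescence was recorded for 19.5 μl wells of 2 μM E. coli-expressed, purified rice kinase domain in 100 mM potassium phosphate pH 7.5, 150 mM NaCl, 10% glycerol and 5 × SYPRO Orange with compound in DMSO. Boltzmann fits gave melting temperatures for this differential scanning fluorimetry assay. The shift reported is the mean of three replicates against the DMSO-only protein.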

LOC_OS01G60330-cb001 = tested on: LOC_OS01G60330-cb001
Summary of the method: as §1

LOC_OS01G60700-cb002 = tested on: LOC_OS01G60700-cb002
Summary of the method: as §1

LOC_OS01G63280-cb003 = tested on: LOC_OS01G63280-cb003
Summary of the method: as §1

LOC_OS01G67340-cb003 = tested on: LOC_OS01G67340-cb003
Summary of the method: as §1

LOC_OS01G70970-cb002 = tested on: LOC_OS01G70970-cb002
Summary of the method: as §1

LOC_OS02G07810-cb001 = tested on: LOC_OS02G07810-cb001
Summary of the method: as §1

LOC_OS02G08530-cb003 = tested on: LOC_OS02G08530-cb003
Summary of the method: as §1

LOC_OS02G14120-cb001 = tested on: LOC_OS02G14120-cb001
Summary of the method: as §1

LOC_OS02G17970-cb001 = tested on: LOC_OS02G17970-cb001
Summary of the method: as §1

LOC_OS02G45750-cb003 = tested on: LOC_OS02G45750-cb003
Summary of the method: as §1

LOC_OS02G54510-cb004 = tested on: LOC_OS02G54510-cb004
Summary of the method: as §1

LOC_OS03G04050-cb001 = tested on: LOC_OS03G04050-cb001
Summary of the method: as §1

LOC_OS03G12390-cb001 = tested on: LOC_OS03G12390-cb001
Summary of the method: as §1

LOC_OS03G27990-cb004 = tested on: LOC_OS03G27990-cb004
Summary of the method: as §1

LOC_OS03G50450-cb001 = tested on: LOC_OS03G50450-cb001
Summary of the method: as §1

LOC_OS03G50810-cb003 = tested on: LOC_OS03G50810-cb003
Summary of the method: as §1

LOC_OS04G35114-cb001 = tested on: LOC_OS04G35114-cb001
Summary of the method: as §1

LOC_OS04G38480-cb003 = tested on: T1, LOC_OS04G38480-cb003
T1 sequence (whole entry): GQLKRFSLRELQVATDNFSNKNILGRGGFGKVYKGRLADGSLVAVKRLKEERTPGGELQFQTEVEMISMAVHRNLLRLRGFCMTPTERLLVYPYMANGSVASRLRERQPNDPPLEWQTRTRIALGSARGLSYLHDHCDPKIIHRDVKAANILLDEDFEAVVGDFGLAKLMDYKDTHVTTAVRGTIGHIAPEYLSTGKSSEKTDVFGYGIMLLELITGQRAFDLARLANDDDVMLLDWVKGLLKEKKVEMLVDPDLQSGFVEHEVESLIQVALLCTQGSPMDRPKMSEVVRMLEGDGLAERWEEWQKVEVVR
Summary of the method: as §1

LOC_OS04G41100-cb001 = tested on: T2, LOC_OS04G41100-cb001
T2 sequence (whole entry): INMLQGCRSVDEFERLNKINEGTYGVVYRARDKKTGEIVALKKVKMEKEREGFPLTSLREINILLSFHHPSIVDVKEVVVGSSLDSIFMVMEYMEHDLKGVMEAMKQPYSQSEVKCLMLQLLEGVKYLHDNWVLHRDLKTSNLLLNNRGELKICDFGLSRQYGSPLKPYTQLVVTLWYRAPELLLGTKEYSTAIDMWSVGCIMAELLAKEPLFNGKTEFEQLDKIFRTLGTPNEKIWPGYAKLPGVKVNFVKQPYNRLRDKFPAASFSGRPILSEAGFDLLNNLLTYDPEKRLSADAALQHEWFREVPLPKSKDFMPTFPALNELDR
Summary of the method: as §1
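Further: purified Escherichia coli-expressed rice kinase domain construct.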

Row | SMILES | thermal shift delta Tm (LOC_OS01G57100-cb003) [°C] | thermal shift delta Tm (LOC_OS01G60330-cb001) [°C] | thermal shift delta Tm (LOC_OS01G60700-cb002) [°C] | thermal shift delta Tm (LOC_OS01G63280-cb003) [°C] | thermal shift delta Tm (LOC_OS01G67340-cb003) [°C] | thermal shift delta Tm (LOC_OS01G70970-cb002) [°C] | thermal shift delta Tm (LOC_OS02G07810-cb001) [°C] | thermal shift delta Tm (LOC_OS02G08530-cb003) [°C] | thermal shift delta Tm (LOC_OS02G14120-cb001) [°C] | thermal shift delta Tm (LOC_OS02G17970-cb001) [°C] | thermal shift delta Tm (LOC_OS02G45750-cb003) [°C] | thermal shift delta Tm (LOC_OS02G54510-cb004) [°C] | thermal shift delta Tm (LOC_OS03G04050-cb001) [°C] | thermal shift delta Tm (LOC_OS03G12390-cb001) [°C] | thermal shift delta Tm (LOC_OS03G27990-cb004) [°C] | thermal shift delta Tm (LOC_OS03G50450-cb001) [°C] | thermal shift delta Tm (LOC_OS03G50810-cb003) [°C] | thermal shift delta Tm (LOC_OS04G35114-cb001) [°C] | thermal shift delta Tm (LOC_OS04G38480-cb003) [°C] | thermal shift delta Tm (LOC_OS04G41100-cb001) [°C]
1 | Cc1cnc(NC(=O)Nc2cc(Br)c(C)cc2OC[C@@H]2CNCCO2)cn1 | 0.95 | 0.18 | 0.72 | 0.14 | 0.03 | 0.38 | 0.19 | 2.28 | 0.85 | 0.19 | 2.48 | 0.18 | 0.38 | 0.98 | 0.74 | 0.51 | 2.11 | 1.71 | 0.59 | 0.37
2 | O=C1NC(=O)/C(=C/c2cccc(C(F)(F)F)c2)S1 | 0.63 | 0.3 | 0.3 | 0.28 | 0.15 | 0.3 | 0.46 | 0.44 | -0.36 | 0.43 | 0.26 | 0.26 | 0.76 | 0.17 | 0.26 | 0.29 | 0.08 | 0.62 | -0.19 | 0.43
3 | Cc1nc(N)sc1-c1ccnc(Nc2ccc(N3CCOCC3)cc2)n1 | 1.88 | 3.15 | 0.88 | 0.17 | -0.01 | 1.58 | 0.79 | 2.22 | 8.9 | -0.16 | 3.37 | 1.11 | 0.62 | 3.79 | 1.2 | 1.67 | 2.84 | 5.04 | 2.31 | 1.72
4 | CCCNC(=O)c1cn2ncnc(Nc3cc(C(=O)NC4CC4)ccc3C)c2c1C | 0.66 | 0.41 | 0.99 | 0.33 | 0.18 | 0.12 | 0.08 | 0.8 | 0.54 | -0.21 | 0.71 | 0.18 | 0.45 | -0.14 | 0.24 | 0.49 | 0.26 | 0.65 | 0.42 | 0.24
5 | Cc1cn(-c2cc(NC(=O)c3ccc(C)c(Nc4nccc(-c5cccnc5)n4)c3)cc(C(F)(F)F)c2)cn1 [Nilotinib (AMN-107)] | 0.85 | 1.29 | 0.99 | 0.49 | -0.08 | 0.3 | 0.5 | 0.55 | 0.37 | 0.01 | 0.19 | 0.17 | 0.37 | 0.05 | 0.02 | 0.23 | 0.16 | -0.37 | 0.3 | 0.57
6 | CNC(=O)c1nn(C)c2c1C(C)(C)Cc1cnc(Nc3ccc(N4CCN(C)CC4)cc3)nc1-2 | 1.59 | 0.33 | 0.69 | -0.14 | 1.14 | 0.87 | 0.68 | 1.93 | 4.82 | 0.05 | 7.62 | 0.71 | 0.62 | -0.14 | 1.08 | 0.91 | 4.16 | 7.06 | 1.96 | 0.65
7 | NC(=O)c1cnc2[nH]ccc2c1N[C@@H]1[C@@H]2CC3C[C@H]1C[C@@](O)(C3)C2 | 0.13 | 10.2 | 1.43 | 3.87 | 3.53 | 6.42 | 0.39 | 3 | 6.44 | 0.82 | 8.38 | 2.49 | -0.03 | 7.42 | 4.38 | 3.97 | 4.9 | 3.87 | 2.99 | 1.15
8 | Nc1ncnc2n[nH]c(Nc3ccc(F)cc3)c12 | 1 | 1.15 | 0.86 | 3.22 | 0.86 | 0.93 | 0.46 | 1.06 | 3.5 | 0.76 | 4.8 | 0.26 | 0.25 | 2.15 | 3.38 | 0.1 | 0.92 | 5.47 | 0.62 | 0.32
9 | CC[C@@H]1C(=O)N(C)c2cnc(Nc3ccc(C(=O)N[C@H]4CC[C@H](N5CCN(CC6CC6)CC5)CC4)cc3OC)nc2N1C(C)C [Volasertib (BI 6727)] | 1.58 | 2.49 | 0.62 | 0.08 | 1.23 | 0.17 | 0.23 | 1.87 | -0.05 | 0.41 | 1.95 | 0.58 | 0.68 | 0.73 | 0.69 | 1.23 | 0.54 | 1 | 0.84 | 0.24
10 | Cn1cnc2c(F)c(Nc3ccc(Br)cc3Cl)c(C(=O)NOCCO)cc21 [Selumetinib (AZD6244)] | 0.72 | 0.77 | 1.13 | -0.08 | -0.85 | 0.48 | 0.62 | 0.39 | 0.1 | 0.19 | 0.34 | 0.31 | 0.26 | 0.11 | -0.04 | -0.25 | 0.02 | 0.24 | 0.38 | 0.75
11 | O=C(Nc1ccccc1C(=O)NC1CCCCNC1=O)c1cc2ccccc2s1 (stereo not given) | 1.14 | 1.02 | 0.65 | -0.03 | 0.41 | 0.19 | 0.51 | 0.19 | 0.18 | 0.88 | 0.67 | 0.07 | 0.19 | -0.24 | 0.15 | 0.22 | 0.43 | 0.94 | 1.47 | 0.17
12 | CC(C)(C)c1cc(NC(=O)Nc2ccc(-c3cn4c(n3)sc3cc(OCCN5CCOCC5)ccc34)cc2)no1 [Quizartinib (AC220)] | 0.35 | 0.35 | 1.08 | 0.09 | 0.36 | 0.3 | 0.96 | 1.36 | 0.28 | 1.06 | -0.83 | 0.02 | -0.02 | 0.08 | 0.09 | -0.11 | 0.82 | 0.41 | 0.67 | 0.81
